Inconclusive results are not listed. Values without a mark were called inactive. Active and inactive are the calls of the source. Calls come from the whole dose curve; as a rule, active = well fitted inhibition curve with a large enough effect; inconclusive = small, poorly fitted or top-dose-only effect; inactive = flat fitted curve, though single readings scatter.
Legend:
Test in all cases: Cytotoxic Profiling of Annotated Libraries Using Quantitative High-Throughput Screening (AID 1296008); note: nearly all actives have a fitted effect of over 60% in size
Settings in all cases: Five cell lines viability, CellTiter-Glo ATP luminescence, 48-72 h; max response: hits give low values
CRL-7250 = normal cell line; tested on: CRL-7250
Summary of the method: (§1)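 Compounds were pin-transferred onto cells and incubated 48 or 72 hr at 37 degree Celsius, 95% humidity. CellTiter-Glo was added, plates sat 10 min at room temperature, then ATP-coupled luminescence was imaged as the viability read-out.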

HaCat = tested on: HaCat
Summary of the method: as §1

KB-3-1 = tested on: KB-3-1
Summary of the method: as §1

NIH3T3 = tested on: NIH3T3
Summary of the method: as §1

HEK293 = tested on: HEK293
Summary of the method: as §1
% is set by controls: 0 for no effect and ±100 for the full control effect; potency is the fitted concentration of half-maximal effect.

## O=C(NO)c1ccccc1
CRL-7250
  max response: -19.7%
HaCat
  max response: 4.14%
KB-3-1
  max response: -12.1%
NIH3T3
  max response: -4.92%

## CCCN(CCC)C(=O)C(CCC(=O)OCCCN1CCN(CCOC(=O)Cc2c(C)n(C(=O)c3ccc(Cl)cc3)c3ccc(OC)cc23)CC1)NC(=O)c1ccccc1 (configuration not stated)
CRL-7250
  max response: -6.96%
HaCat
  max response: -0.687%
KB-3-1
  max response: -0.886%
NIH3T3
  max response: 1.41%

## CCCCNc1ccc(C(=O)OCCN(CC)CC)cc1
CRL-7250
  max response: -6.06%
HaCat
  max response: -28.3%
KB-3-1
  max response: -0.138%

## O=C1NC(=O)/C(=C/c2ccc3c(c2)OC(F)(F)O3)S1
CRL-7250
  max response: 4.23%
HaCat
  max response: -3.64%
NIH3T3
  max response: -4.12%

## CCN1C(=O)c2ccccc2C1Nc1ccc(OCCN2CCCCC2)cc1 (configuration not stated)
CRL-7250
  max response: -2.5%
HaCat
  max response: -6.62%
KB-3-1
  outcome: inactive
NIH3T3
  max response: -13.7%

## CCC(CN)=C(c1ccccc1)c1ccccc1
CRL-7250
  outcome: inactive
HaCat
  max response: 1.4%
NIH3T3
  outcome: inactive

## CC(C)NCCCC1(C(N)=O)c2ccccc2-c2ccccc21
CRL-7250
  outcome: inactive
HaCat
  max response: 4.87%
NIH3T3
  max response: -1.37%

## CCc1cc2cc(OC)c(OC)cc2c(Cc2ccccc2)n1
CRL-7250
  outcome: inactive
HaCat
  outcome: inactive
NIH3T3
  max response: -13.3%

## O=[N+]([O-])c1ccc(-c2nc(-c3ccc(F)cc3)c(-c3ccncc3)[nH]2)cc1
CRL-7250
  outcome: inactive
HaCat
  max response: -22.5%

## Nc1ncnc2c1ncn2Cc1c(F)cccc1Cl
CRL-7250
  max response: -8.42%
HEK293
  outcome: inactive
NIH3T3
  outcome: inactive

## O=C(OCCN1CCOCC1)c1cccnc1Nc1cccc(C(F)(F)F)c1
CRL-7250
  max response: -4.59%
HaCat
  outcome: inactive
NIH3T3
  max response: -0.363%

## CO/N=C(/C(=O)N[C@@H]1C(=O)N2C(C(=O)O)=C(Cn3nnc(C)n3)CS[C@H]12)c1csc(N)n1
CRL-7250
  max response: 4.76%
HaCat
  max response: -1.44%
KB-3-1
  outcome: inactive
NIH3T3
  max response: 2.67%

## CCOC(=O)c1ccc(NC(=O)CN2CCCCC2)cc1
CRL-7250
  max response: -6.82%
HaCat
  max response: 4.59%
KB-3-1
  outcome: inactive
NIH3T3
  outcome: inactive

## CC(C)OC(=O)c1cc2c(OCC(O)CNC(C)(C)C)cccc2[nH]1 (configuration not stated)
CRL-7250
  max response: -22.1%
HaCat
  max response: -9.3%
KB-3-1
  max response: -5.12%

## CCCCCN(CCCOC)C(=O)C(CCC(=O)O)NC(=O)c1ccc(Cl)c(Cl)c1 (configuration not stated)
CRL-7250
  max response: -0.363%
HEK293
  max response: -5.64%
NIH3T3
  max response: -3.2%

## CN(C)CCOC1=Cc2ccccc2Sc2ccc(Cl)cc21
CRL-7250
  max response: -2.09%
HaCat
  outcome: inactive
KB-3-1
  max response: -15.8%
NIH3T3
  max response: -0.0906%

## CC1CC(=O)NN=C1c1ccc(NCC(C)(C)NCC(O)COc2cc(Cl)ccc2C#N)cc1 (configuration not stated)
CRL-7250
  max response: -11.5%
HaCat
  max response: -12.2%
KB-3-1
  max response: -1.42%
NIH3T3
  max response: -20.4%

## C/C=C(/C(=C/C)c1ccc(OC(C)=O)cc1)c1ccc(OC(C)=O)cc1
CRL-7250
  max response: 0.166%
HaCat
  outcome: inactive
NIH3T3
  max response: -0.599%

## CCN1CCN(c2cc(-c3ccc(F)cc3)c3c(n2)CCCCCC3)CC1
CRL-7250
  max response: 3.32%
HaCat
  max response: 0.965%
KB-3-1
  max response: -12.5%
NIH3T3
  outcome: inactive

## CC(=O)OC/C=C(C)/C=C/C=C(C)/C=C/C1=C(C)CCCC1(C)C
CRL-7250
  max response: 0.956%
HaCat
  outcome: inactive
NIH3T3
  max response: 1.83%

## CCN(CC)CCN
CRL-7250
  max response: 3.12%
HEK293
  max response: 2.25%
NIH3T3
  max response: -0.486%

## CCCC(=O)c1cc(O)c(O)cc1O
CRL-7250
  max response: -22.6%
HaCat
  max response: -3.56%

## Cc1nc(C2CCCCC2)c(-c2ccc(S(N)(=O)=O)c(F)c2)o1
CRL-7250
  max response: -4.52%
HaCat
  outcome: inactive
NIH3T3
  max response: -12.8%

## CN(C)CCOC(c1ccccc1)c1ccc(Br)cc1 (configuration not stated)
CRL-7250
  max response: -20.9%
HaCat
  max response: 1.11%
NIH3T3
  max response: -1.24%

## Nc1cccc2c(N)cccc12
HEK293
  Potency: 34.4 µM (active)
HaCat
  outcome: inactive
KB-3-1
  max response: 15.8%

## O=C1NCCN1CCN1CCC(c2cn(-c3ccc(F)cc3)c3ccc(Cl)cc23)CC1
HEK293
  Potency: 6.68 µM (active)

## COc1ccc2nc(SCc3ncc(C)c(OC)c3C)[nH]c2c1
HEK293
  max response: -3.1%
HaCat
  outcome: inactive
NIH3T3
  outcome: inactive

## Cc1cc(C(C)(C)C)c(O)c(C(C)(C)C)c1
HEK293
  max response: -3.94%

## CC(=O)Nc1ccn(C2COC(COC(=O)c3ccccc3)O2)c(=O)n1 (configuration not stated)
HEK293
  Potency: 18.8 µM (active)
KB-3-1
  outcome: inactive

## COC(=O)[C@H]1[C@H]2C[C@@H]3c4[nH]c5cc(OC)ccc5c4CCN3C[C@H]2C[C@@H](OC(=O)/C=C/c2ccc(O)c(OC)c2)[C@@H]1OC
HEK293
  Potency: 9.44 µM (active)

## O=C1Nc2cc(Cl)ccc2Oc2ccccc21
HEK293
  outcome: inactive
HaCat
  outcome: inactive
NIH3T3
  max response: -1.14%

## CN(C)c1cc2c(Nc3ccc4c(cnn4Cc4ccccc4)c3)ncnc2cn1
CRL-7250
  max response: -15%
NIH3T3
  max response: -15.7%

## O=C1Nc2ccccc2C1(c1ccc(O)cc1)c1ccc(O)cc1
CRL-7250
  Potency: 23.7 µM (active)
HaCat
  max response: -55.1%
NIH3T3
  max response: -21.7%

## CCOC(=O)Cn1cccc1-c1nc(-c2ccc(OC)cc2)c(-c2ccc(OC)cc2)s1
HEK293
  Potency: 8.2 µM (active)
HaCat
  max response: -29.1%
KB-3-1
  max response: 5.97%
NIH3T3
  outcome: inactive

## CC(C)(C)c1ccc(O)c(O)c1
HEK293
  Potency: 12.2 µM (active)
KB-3-1
  max response: -6.07%

## CC(C(O)c1ccccc1)N(C)CCOC(c1ccccc1)c1ccccc1 (configuration not stated)
HEK293
  Potency: 13 µM (active)
HaCat
  max response: 2.35%

## CC(C)=CCNc1ncnc2c1ncn2[C@@H]1O[C@H](CO)[C@@H](O)[C@H]1O
CRL-7250
  Potency: 1.5 µM (active)
NIH3T3
  Potency: 7.5 µM (active)
